Assay results taken from PubChem BioAssay AID504467 (National Center for Advancing Translational Sciences (NCATS), 2011).
About 7,700 (2.3%) of roughly 330,000 compounds were called active. Roughly 26% stayed inconclusive and do not appear here. The full list was thinned out, with actives kept by preference. Unmarked numbers belong to inactive results. The call rests on the fitted dose curve; in most records, active means well fitted inhibition curve with a large enough effect; inconclusive means small, poorly fitted or top-dose-only effect, or effect the other way; inactive means flat fitted curve, though single readings scatter.

Test: qHTS screen for small molecules that inhibit ELG1-dependent DNA repair in human embryonic kidney (HEK293T) cells expressing luciferase-tagged ELG1; further: nearly all actives have a fitted effect of over 55% in size
Details: HEK293T ELG1-luciferase reporter, luminescence, 16 h, DNA damage induced by 5-fluorouridine; series mostly up to 46.1 µM; activity change, negative = inhibition: at the top concentration
Method in brief: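 Step one: seed 2,000 cells per well. Step two: pin-transfer compound or DMSO alongside 5-fluorouridine. Step three: incubate 16 hr, 37 °C, 5% CO2. Step four: add ONE-Glo, wait 30 min, read luminescence.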
On the % scale 0 is the no-effect control and ±100 the full control effect; potency means the concentration at half of the fitted maximal effect.

| SMILES | activity change, negative = inhibition | Potency |
| --- | --- | --- |
| COc1cccc(CN(C)CC(O)COC(c2ccccc2)c2ccccc2C)c1 (configuration not stated) | -14% | – |
| COc1ccc(NS(=O)(=O)c2ccc(C)c(C(=O)N(C)Cc3ccc(OC)cc3OC)c2)cc1 | -22.6% | – |
| O=Cc1c(Nc2ccccc2Cl)nc2ccccn2c1=O | 16% | – |
| COc1ccc(-c2nnc(NC(=O)CS(=O)(=O)c3ccc(Cl)cc3)o2)c(OC)c1 | 1.46% | – |
| CC1CCCCC1NC(=O)NC(=O)COC(=O)C1=NN(c2ccccc2)C(=O)CC1 (configuration not stated) | 20.6% | – |
| O=C(Nc1ccc(F)cc1)N1CCCC(c2nc3c(nnn3Cc3ccccc3Cl)c(=O)[nH]2)C1 (configuration not stated) | -26.2% | – |
| CC(/C=C/c1ccco1)=N/NC(=O)C1COc2ccccc2O1 (configuration not stated) | -4.86% | – |
| O=C(CSc1ncn[nH]1)Nc1ccc(Br)cc1Br | 18% | – |
| Cc1cc(C)c(NC(=O)CS(=O)CC(=O)Nc2cccnc2)c(C)c1 (configuration not stated) | -1.59% | – |
| COc1ccc(NC(=O)C2CCC(CNc3c(N4CCCCC4)c(=O)c3=O)CC2)c(OC)c1 (configuration not stated) | – | 7.3 µM (active) |
| CCn1c(=O)c2ccccc2n(CC(=O)N2CCCc3ccccc32)c1=O | -16.6% | – |
| CC(C)C(=O)NC(=S)Nc1ccccc1F | 3.5% | – |
| CCCc1cc(=S)n2c([nH]c3ccccc32)c1C#N | – | 16.4 µM (active) |
| CCCC(=O)N1CCN(c2nnc(-c3ccc(C)cc3)c3ccccc23)CC1 | 19.1% | – |
| CCc1noc(C)c1C(=O)Nc1nc2ccc(OC)cc2s1 | 8.8% | – |
| COc1ccc(CCNC(=O)CSc2nc3[nH]ncc3c(=O)n2-c2cccc(C(F)(F)F)c2)cc1OC | -14.2% | – |
| CC(C)c1ccc(S(=O)(=O)N2CCN(C(C)C(=O)NC3CCCC3)CC2)cc1 (configuration not stated) | 0.179% | – |
| COc1ccccc1CNC(=O)[C@@H]1CCCN1C(=O)[C@@H]1Cc2ccccc2CN1C(=O)OC(C)(C)C | 12.9% | – |
| Cc1ccc(F)cc1NC(=O)CSCc1c(C)noc1C | 23.3% | – |
| O=C(O)C(NS(=O)(=O)c1cccc2nsnc12)c1ccccc1 (configuration not stated) | -7.45% | – |
| CSc1ncc(C(=O)Nc2ccc(C)cc2C)c(C)n1 | 6.34% | – |
| O=C(c1ccccc1)N1CCN(C(=O)c2cc3nc(-c4ccccc4)cc(C(F)(F)F)n3n2)CC1 | – | 7.3 µM (active) |
| CC(=O)Nc1ccc(N2CCOCC2)c(C(=O)Nc2cccc(C)c2)c1 | 0.105% | – |
| CCN(Cc1ccccc1)C(=O)Cc1ccc(OC)c(S(=O)(=O)N2CCOCC2)c1 | -2.15% | – |
| CN(C)S(=O)(=O)c1ccc(C(=O)NCC(C)(C)N2CCOCC2)cc1 | -0.438% | – |
| CCN(CC)S(=O)(=O)c1ccc(N2CCOCC2)c(NC(=O)C(C)Oc2ccc(F)cc2)c1 (configuration not stated) | – | 8.2 µM (active) |

| SMILES | activity change, negative = inhibition | Potency |
| --- | --- | --- |
| COc1cc(C(=O)NCC(=O)N2CC=C(c3ccccc3)CC2)cc(OC)c1OC | 0% | – |
| C/C(=N\OC(=O)c1ccccc1)c1c(C)nc2cc(C)ccn12 | -4.4% | – |
| O=C(c1cc2ccccc2o1)N1CCN(S(=O)(=O)c2ccc(Cl)s2)CC1 | – | 16.4 µM (active) |
| O=c1[nH]c(NCCO)nnc1Cc1ccc(Cl)cc1 | -2.82% | – |
| CCc1nnc(NC(=O)CSc2nc3c(c(=O)n2-c2ccccc2OC)SCC3)s1 | – | 20.6 µM (active) |
| NC(=O)c1ccc(Nc2ccc3nonc3c2[N+](=O)[O-])cc1 | -11.4% | – |
| Fc1ccccc1/C=C1\CCCC2=C1Nc1ncnn1C2c1ccccc1F (configuration not stated) | – | 18.4 µM (active) |
| COc1ccc(-c2cc(C(=O)n3cnc4ccccc43)c3ccccc3n2)cc1 | 22% | – |
| Fc1ccc2[nH]c3c(N4CCN(Cc5ccc6c(c5)OCO6)CC4)ncnc3c2c1 | – | 13 µM (active) |
| CCOC(=O)c1[nH]c2ccc(OC)cc2c1NC(=O)N1CCOCC1 | 12.1% | – |
| O=C(c1ccccc1-c1ccccc1)N1CCOCC1 | 1.69% | – |
| NS(=O)(=O)c1cccc(NC(=O)CSc2nc3ccccc3n2-c2ccccc2)c1 | – | 9.2 µM (active) |
| O=C(NCCc1ccccn1)c1cccnc1Oc1ccc(Cl)cc1 | -2.16% | – |
| C=C1CCC(N(O)c2cc(C)on2)C(=C)CCC2C1CC2(C)C (configuration not stated) | 13.3% | – |
| COc1ccc2oc(C)c(NC(C)=O)c2c1 | 0.987% | – |
| Cc1ccc(N2CCN(c3ccc([N+](=O)[O-])cn3)CC2)c(C)c1 | -15.6% | – |
| COc1ccccc1NC(=O)C1CCCN(c2cc(C)nc3ncnn23)C1 (configuration not stated) | 1.9% | – |
| Cc1nnc(N/N=C/c2ccccn2)[nH]c1=O | – | 0.92 µM (active) |
| CC(=O)NCC(=O)N1CCCC(C(=O)c2ccc3c4c(cccc24)CC3)C1 (configuration not stated) | -5.67% | – |
| COc1cccc(NC(=O)CN(C)C(=O)Cc2ccc(Cl)cc2Cl)c1 | -1.46% | – |
| Cc1cccc(C(=O)N[C@H](C(=O)NCc2cccs2)C(C)C)c1 | -3.69% | – |
| C=CCn1c(SCC(=O)Nc2nc3ccccc3s2)nnc1-c1ccccc1O | -15.9% | – |
| Cc1cccc(NS(=O)(=O)c2ccc(C)c(C(=O)NCc3cccnc3)c2)c1 | -4.62% | – |
| C=CC[C@@H](CC(=O)N[C@@H](CO)Cc1ccccc1)C(=O)NCCOC(=O)[C@@H](CC=C)CC(=O)OC(C)(C)C | 17.7% | – |
| CC(C)C(=O)Nc1cccc(NC(=S)NC(=O)C(c2ccccc2)c2ccccc2)c1 | – | 16.4 µM (active) |
| CC(C)(C)OC(=O)Nc1ccc([C@@H](NC(=O)OC(C)(C)C)C(=O)OC(C)(C)C)cc1 | 6.05% | – |

| SMILES | activity change, negative = inhibition | Potency |
| --- | --- | --- |
| CC(C)(C)c1ccc(C(=O)NCCC(=O)NCc2ccco2)cc1 | – | 5.8 µM (active) |
| O=C(Cn1ccc2cc(S(=O)(=O)N3CCCC3)ccc21)NCc1ccccc1 | 14.6% | – |
| CCc1ccccc1OCC(=O)Nc1ccc(C)c(S(=O)(=O)N2CCCCCC2)c1 | – | 20.6 µM (active) |
| Cc1ccc(C(=O)OCC(=O)NCc2cc(C)c(O)c(C)c2)cc1S(=O)(=O)N1CCCCC1 | – | 7.3 µM (active) |
| CS(=O)(=O)c1ccc2nc(NC(=O)CN3CCCCCC3)sc2c1 | 10.2% | – |
| CN[C@H](C(=O)NC[C@H]1O[C@@H](n2cnc3c(N)ncnc32)[C@H](O)[C@@H]1O)[C@@H](C)OCc1ccccc1 | 23.4% | – |
| NC(=O)c1sc2nc3c(c(-c4ccccc4)c2c1N)CCC3 | – | 4.11 µM (active) |
| Cc1ccc(-n2c(SCC(=O)NCCC3=CCCCC3)nc3n[nH]c(C)c3c2=N)cc1Cl | 3.77% | – |
| CC(Oc1ccc2c(-c3ccccc3)cc(=O)oc2c1)C(=O)NC(Cc1c[nH]c2ccccc12)C(=O)O (configuration not stated) | 1.53% | – |
| CCc1ccc(NC(=O)CSc2nc3ccccc3c(=O)n2CCN2CCOCC2)cc1 | – | 23.1 µM (active) |
| COc1cccc(CNC(=O)COc2cc(O)c3c(c2)OC(C)(C)CC3=O)c1 | -5.81% | – |
| COc1ccccc1C(=O)OCC(=O)Nc1cccc(S(=O)(=O)NC2=NCCCCC2)c1 | -2.4% | – |
| O=C(COC(=O)CN1C(=O)C2CCCCC2C1=O)Nc1ccc(F)c(F)c1F (configuration not stated) | 0% | – |
| COc1ccc(NC(=O)Cn2nnc(C(=O)NCCc3ccc(OC)c(OC)c3)c2N)cc1 | -0.109% | – |
| O=Cc1cn(Cc2ccccc2)nc1-c1cccnc1 | 9.65% | – |
| CC[C@]1(C(=O)OC)[C@H]2C(=O)N(C)C(=O)[C@H]2[C@H]2CN(C)C(=NCc3ccccc3)N21 | 0.774% | – |
| COc1ccc(CCN2C(=O)C(C)=C(C)C2=O)cc1OC | 6.36% | – |
| CCOC(=O)c1c(-c2ccc(-c3ccccc3)cc2)csc1NC(=O)CCC(=O)O | -0.959% | – |
| CSc1ncccc1C(=O)Nc1cccc(S(=O)(=O)N2CCOCC2)c1 | 13.4% | – |
| CCC(=O)c1cc(F)ccc1OCC(=O)Nc1ccc2c(c1)OCCO2 | -13.3% | – |
| COc1ccc(NC(=O)c2sc3nc(C)nc(N4CCN(c5ccccn5)CC4)c3c2C)c(OC)c1 | – | 2.31 µM (active) |
| COCCn1c(SCC(=O)Nc2ccc3c(c2)CCC3)nc2ccccc2c1=O | -28.4% | – |
| Cc1ccc(NC(=O)N2CCC(c3nc4c(nnn4Cc4c(F)cccc4Cl)c(=O)[nH]3)CC2)cc1 | – | 18.4 µM (active) |
| CC(OC(=O)c1ccc([N+](=O)[O-])cc1)C(=O)NCC1CCCCC1 (configuration not stated) | -18.6% | – |
| COc1ccccc1NC(=O)CSc1nnc(CNC(=O)c2ccccc2F)o1 | 0.554% | – |
| COc1ccc(C(=O)NCc2nnc(SCC(=O)NC3=NCCS3)n2C)cc1 | -4.54% | – |

| SMILES | activity change, negative = inhibition | Potency |
| --- | --- | --- |
| O=C(CCC1CCCCC1)Nc1cc(C(F)(F)F)ccc1N1CCOCC1 | -4.46% | – |
| CCN(CC)S(=O)(=O)c1ccc(N(C)Cc2cccc(OC)c2OC)nc1 | – | 13 µM (active) |
| CNC[C@H](CC1CCCCC1)NC[C@H](NCCC1CCCC1)[C@H](C)O | 16.8% | – |
| CCn1cc(C(=O)NCCO)c(=O)c2cc(F)c(N3CCN(C)CC3)cc21 | 12.3% | – |
| O=C(NC(=S)Nc1ccc(S(=O)(=O)N2CCOCC2)cc1)c1ccccc1[N+](=O)[O-] | 5.03% | – |
| COc1cccc(N(CC(=O)NC2CCCCCC2)S(=O)(=O)c2ccccc2)c1 | 8.34% | – |
| COc1ccc(C(=O)COC(=O)c2ccc([N+](=O)[O-])s2)cc1OC | 12.6% | – |
| CC(=O)NCCn1c(SCC(=O)Nc2ccc(C)cc2)nc2ccccc2c1=O | -0.151% | – |
| COc1cc(NC(=O)c2cc([N+](=O)[O-])ccc2Br)ccc1NC(=O)c1ccco1 | 25% | – |
| O=C(NCc1ccccc1CN1CCCC1)C1CCN(S(=O)(=O)c2ccc(Cl)cc2)CC1 | 10% | – |
| Cc1c(C(=O)N2CCOCC2)[nH]c2ccc(OCc3ccccc3)cc12 | – | 18.4 µM (active) |
| O=C(NCc1cccs1)C1CCN(S(=O)(=O)c2ccc(Cl)cc2)CC1 | 8.41% | – |
| O=C1CCC/C=C/C[C@@H](CC(=O)N(CCO)Cc2ccccc2)C(=O)NC[C@H](c2ccccc2)O1 | 17% | – |
| O=C(CN1C(=O)CCC1=O)Nc1ccc(S(=O)(=O)N2CCOCC2)cc1 | 14% | – |
| COC(=O)CNC(=O)c1cc(-c2ccncc2)nc2ccccc12 | 4.24% | – |
| NS(=O)(=O)c1cccnc1Nc1cccc(Cl)c1 | 7.92% | – |
| COc1ccccc1N(CCOc1ccccc1)S(=O)(=O)c1ccccc1 | -19.8% | – |
| Cc1ccn2cc(C(=O)NC3CCN(Cc4ccccc4)CC3)nc2c1 | – | 20.6 µM (active) |
| COc1cc(CN2CCCN(C)CC2)c([N+](=O)[O-])cc1OC | -6.3% | – |
| Cc1cccc(NS(=O)(=O)c2ccc(C)c(C(=O)NCC(c3ccccc3)N(C)C)c2)c1 (configuration not stated) | 1.94% | – |
| CS(=O)(=O)N1CCN(C(=O)c2cc3ccccc3oc2=O)CC1 | 9.01% | – |
| O=C(CSCC(=O)Nc1cccc([N+](=O)[O-])c1)Nc1ccccc1 | 15.4% | – |
| COc1cc(/C=N\NC(=O)CNC(=O)c2cccc([N+](=O)[O-])c2)ccc1O | -5.46% | – |
| COc1ccc(C(=O)NC2CC2)cc1OC1CCN(C/C=C/c2ccccc2)CC1 | -8.27% | – |
